# Laboratory results as given in ChEMBL document CHEMBL3988442, “University of Dundee, Small-Polar-MMV Screening Library” (2021).
# Among all 48,000 compounds or so, about 13,000 (27%) showed an effect of 50% or more. The list shows a part of the results.
# Test system: Wolbachia pipientis
# Assay: Anti-Wolbachia Cell-Based Screen
# Format: functional
# Design: scale not given: in the data most compounds retested in dose-response had high values
# Conditions: 5 µM
row,Compound,Percent Effect [%]
1,O=C(C[C@@H]1COC[C@H]2CN(Cc3ccsc3)C[C@@H]12)N1CCCC1,-43.11
2,O=C(O)c1cc2c(nc1O)CC(c1cccc(Cl)c1)CC2=O (stereo not given),8.981
3,CC(=O)Nc1ccc(F)c(S(=O)(=O)NC(C)(C)C)c1,-3.757
4,O=C(COCC1CC1)N1CCN(C(=O)Cc2ccccn2)CC1,1.286
5,Cc1nc(CN(C)C2CCN(Cc3sc(C)nc3C)C2)no1 (stereo not given),-5.233
6,CC(NC(=O)CCC(=O)c1cccs1)c1nnc2n1CCC2 (stereo not given),109.2
7,Cc1cc(-c2cncnc2)nc(C2CCCN2S(C)(=O)=O)n1 (stereo not given),120.6
8,N#CCCn1nc(C(F)(F)F)c2c1CCC2,109.3
9,Cc1cccc(C)c1NC(=O)c1cccc(N(C)S(C)(=O)=O)c1C,108.1
10,O=C(CCc1cccnc1)N(Cc1ccsc1)CC1CCCO1 (stereo not given),-15.29
11,c1ccc(CN2C[C@@H]3CC[C@H](C2)N(Cc2nnc(C4CC4)o2)C3)cc1,-6.562
12,CCOc1cc(C)ccc1NS(=O)(=O)c1cc(C)c(C(=O)O)s1,-7.525
13,CC(C)(C)c1csc(CNC(=O)C2NCCc3[nH]cnc32)n1 (stereo not given),-12.08
14,c1nc(N2CCCCC2Cn2cncn2)c2ccsc2n1 (stereo not given),0.5498
15,CCN(CC)c1ccc(NC(=O)NC(C)Cn2cccn2)cn1 (stereo not given),-15.96
16,COc1ccc(OC)c(-c2csc(-c3cccc(C(=O)O)c3)n2)c1,-14.75
17,O=C(C1CCCC1)N1CCC(c2n[nH]c3nccnc23)CC1,136.1
18,CC(C(=O)Nc1ncccn1)N1CCCN(c2nccs2)CC1 (stereo not given),-8.894
19,Cc1ncsc1CCC(=O)NCc1csc(N2CCCC2)n1,13.92
20,O=C(c1ccc2[nH]ccc2c1)N1CCCCC1c1nc[nH]n1 (stereo not given),5.747
21,Cc1ccc(C(O)CNCCn2cccn2)cc1C (stereo not given),-13.13
22,Cc1ccc(C(C(=O)NC(C)(C)CN2CCCC2)N(C)C)cc1 (stereo not given),96.39
23,COc1ccc(OC)c(C2CCN(C3CCOCC3)C2)c1 (stereo not given),1.409
24,NC(=O)N1CCCC(C(=O)Nc2cccc(Cl)c2)C1 (stereo not given),3.636

row,Compound,Percent Effect [%]
1,CCC(OC)C(=O)NCC1CCN(c2cnn(C)c(=O)c2)CC1 (stereo not given),-16.23
2,CC(=O)Nn1c(C)cc(CN2CCC(C(=O)N3CCCC3)CC2)c1C,13.77
3,CCN(Cc1nccn1C)C(=O)c1ccc(NCCc2c[nH]cn2)nc1,-4.233
4,COc1ccc2c(c1)OCC(Cc1cc(C(=O)N3CCCC3)ccn1)C2 (stereo not given),87.9
5,CNC(=O)CS(=O)(=O)C1CCN(S(=O)(=O)c2cccnc2)CC1,10.97
6,CN(C)c1ccc(CCCNC(=O)NCC(O)c2cccs2)cc1 (stereo not given),15.76
7,Cc1nc(C)n(CC2CCCN(CCC(=O)Nc3cc(C)on3)C2)n1 (stereo not given),101.8
8,CS(=O)(=O)N1CCCC12CCCN(S(=O)(=O)c1cc(F)cc(F)c1)C2 (stereo not given),-5.366
9,COc1ccc(C(C)NC(=O)Nc2nccs2)cc1OC (stereo not given),-9.507
10,CCC(Nc1nnnn1-c1ccccc1)C(=O)NC1CCSCC1 (stereo not given),2.585
11,O=C(N[C@@H]1CCN(c2ncc(Cl)cc2Cl)C[C@H]1O)c1cnccn1,-4.452
12,Cn1cnc2c1CCN(Cc1ccc(C(=O)N3CCCC3)cc1)C2,0.7019
13,O=C(c1ccco1)N1CCC(n2nc(-c3ccco3)ccc2=O)CC1,74.86
14,CC(C(=O)NCc1ccc(N2CCCCC2)nc1)n1cncn1 (stereo not given),91.32
15,Cc1cccc(N2CCCC3(C2)CN(S(C)(=O)=O)CCO3)c1 (stereo not given),-0.08325
16,CCc1n[nH]c(C2CN(Cc3csc(C4CCCC4)n3)CCO2)n1 (stereo not given),5.778
17,COc1cc(N2CC[C@@H](OC)[C@@H]2Cc2cnn(C)c2)ncn1,110.7
18,C=C(C)COCCNC(=O)C1CCCN1C(C)=O (stereo not given),4.711
19,CC(=O)N1CCN(C(=O)NCc2ccccc2Cn2ccnc2)CC1,-14.94
20,O=C(O)C(F)(F)F.O=C(c1ccc2[nH]ccc2c1)N1CC[C@@H]2CN(CC3CC3)CCO[C@@H]2C1,-56.17
21,COc1cccc(CC2CCCN2CCCC#N)c1 (stereo not given),4.783
22,COc1cccnc1NC(=O)COC1CCCC1,13.24
23,CCNC(=O)NC(=O)CNc1cc(C#N)ccc1OCC,107.7
24,CNC(=O)C1(C)CCCN1Cc1cnn(C)c1C (stereo not given),106.7

row,Compound,Percent Effect [%]
1,N#Cc1ccc(F)c(CSCCN2CCOCC2)c1,-32.26
2,Cc1nnc(CN2CCC(N(C)Cc3nnc(C4CC4)n3C)C2)o1 (stereo not given),-3.428
3,Cn1c(NCC(=O)N2CCCCC2)c(C#N)c(=O)n(C)c1=O,-4.549
4,O=C(CC[C@@H]1CCCN2CCCC[C@H]12)NCCc1nc(O)cc(O)n1,-15.21
5,CNc1cc(N2CCCC2CNCc2c[nH]nc2C(C)(C)C)ncn1 (stereo not given),0.4855
6,Cc1ccc([C@]2(O)CC[C@H]3CN(Cc4cccc(F)c4F)C[C@H]32)nc1.O=C(O)CC(O)(CC(=O)O)C(=O)O,118
7,O=C1CC2(CCSC2)C(=O)N1CCCc1ccccc1 (stereo not given),-8.478
8,O=C(c1ccc(-n2ccnn2)cc1)N(CC1CC1)c1cccnc1,-13.01
9,Cc1csc(C(Cc2ccsc2)NC(=O)c2cc(=O)n(C)c(=O)n2C)n1 (stereo not given),142.4
10,CN(C)CC(=O)N1Cc2nc(C(=O)N3CCCN(C)CC3)oc2C1,106
11,CC(C)Cc1cc(C(=O)NCC(O)CN2CCCCCC2)on1 (stereo not given),-21.74
12,COC(=O)N1CCC2(CC1)CC(c1ccccc1)CN(C)C2 (stereo not given),-13.78
13,C[C@@H]1CN(Cc2ccncc2)C[C@]1(C)O,97.25
14,CCc1cnc(C)nc1NC(C)C(=O)Nc1cc(F)ccc1C (stereo not given),-2.868
15,CC(C)c1ncc2c(n1)CN(Cc1nc(-c3cccs3)no1)CC2,1.311
16,COc1ncccc1C(=O)N1CCCC(n2ccnc2C)C1 (stereo not given),125.3
17,CC(C)c1ccc(CN2CCC(CNS(=O)(=O)C3CC3)C2)cc1 (stereo not given),-21.58
18,Cn1ccnc1CN1CCC2(CCCN2c2ncccn2)CC1.O=C(O)C(F)(F)F,-8.541
19,O=C(OCCNc1ncccn1)c1ccc(Br)s1,-22.12
20,CC(NC(=O)CSCC(=O)Nc1ccccc1)c1ccccc1 (stereo not given),5.031
21,O=C(c1cn(-c2cc(N3CCSCC3)ncn2)cn1)N1CCOCC1,2.163
22,Cl.c1cnc2c(c1)cc([C@@H]1CCCO1)n2CCN1CCCCC1,85.05
